PubChem BioAssay AID1240 (Sanford-Burnham Center for Chemical Genomics, 2008)
Screen size: about 50,000 compounds; about 800 (1.6%) showed an effect of 50% or more. Shown is part of a subset that was picked to be rich in strong results.

What follows are compounds tested against Bcl-2-like protein 10 (Homo sapiens) (UniProt Q9HD36) (assay: Phenotype converters, Bcl-B/TR3 peptide binding displacement, primary biochemical FP (AID 1240;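 further: 0% = Bcl-B with tracer peptide and DMSO and 100% = tracer peptide lacking Bcl-B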)). Settings: GST-Bcl-B / FITC-TR3 peptide fluorescence polarization; stronger effect = higher value; compound at 3.75 mg/L.
Chain of Bcl-2-like protein 10 (Homo sapiens) (Q9HD36 whole entry, looked up): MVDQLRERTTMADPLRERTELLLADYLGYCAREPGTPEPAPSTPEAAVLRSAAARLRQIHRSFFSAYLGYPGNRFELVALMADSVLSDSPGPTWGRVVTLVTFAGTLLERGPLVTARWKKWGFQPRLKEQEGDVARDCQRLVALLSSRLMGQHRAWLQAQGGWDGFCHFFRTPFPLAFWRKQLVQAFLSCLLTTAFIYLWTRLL

Compound	displacement [%]
CC(C)Cc1nnc(NC(=O)Nc2ccc(Cl)c(Cl)c2)s1	3.9
CCc1nnc(NC(=O)C2CCCC2)s1	-7.8
COc1cc(/C=C2/SC(=S)N(CC(=O)O)C2=O)ccc1OCc1ccccc1	1.7
Cc1cccc(C(=O)O/N=C(\N)c2ccc(Br)cc2)c1	-0.6
COc1cc(/C=C2/C(=O)NC(=S)N(c3ccccc3)C2=O)ccc1OCc1ccc([N+](=O)[O-])cc1	4
COc1ccc(N2C(=O)NC(=O)/C(=C/c3ccc(-c4cccc([N+](=O)[O-])c4)o3)C2=O)cc1	-12.5
COc1ccc(Br)cc1C(=O)Nc1cccc(-c2nc3cc(C)ccc3o2)c1C	20.2
O=C(N/N=C/c1cccc([N+](=O)[O-])c1)C1CC(=O)N(c2ccc(F)cc2)C1 (stereo not drawn)	-10.4
Cc1cc(/C=C2/SC(=S)NC2=O)c(C)n1-c1ccccc1	-39.7
CC(=O)c1cccc(NC(=O)CC2S/C(=N\N=C\c3cccs3)NC2=O)c1 (stereo not drawn)	-3.9
O=C1c2ccc(Oc3ccc4c(c3)C(=O)N(Cc3cccnc3)C4=O)cc2C(=O)N1Cc1cccnc1	-7
COc1ccc([N+](=O)[O-])cc1NCc1cccnc1	3.1
Cc1ccc(-n2nc3cc(C)c(NC(=O)c4ccccc4)cc3n2)cc1	-4.4
Cc1ccccc1C(=O)Nc1cccc(NC(=O)c2ccc(-c3ccc(Br)cc3)o2)c1	21.4
O=CN1N=C(c2ccccc2)CC1(O)C(F)(F)F (stereo not drawn)	13.4
Clc1ccccc1-c1nnc(-c2ccc(-c3ccccc3)cc2)o1	5.2
Cc1cc(C=C2C(=O)NC(=S)NC2=O)c(C)n1-c1ccc(Br)cc1	21
O=C1NC(=S)N/C1=C/c1ccc(Oc2ccc(C(F)(F)F)cc2[N+](=O)[O-])c(Cl)c1	88.3
CC1=Nc2ccccc2/C1=C\c1sc(=S)n(-c2cccc(F)c2)c1O	-1.7
C=CCN1C(=O)/C(=C\c2ccc(-c3ccc(C(=O)OCC)cc3)o2)SC1=S	90.3
O=C(O)CCC(=O)Nc1ccc(CC(=O)O)cc1	21.4
CCOC(=O)C1=C(O)/C(=C/c2cc(OC)c(OC)c(OC)c2)SC1=Nc1ccc(C)cc1	-5.5

Compound	displacement [%]
COc1cc(/C=C2\SC(=S)N(c3ccc(F)cc3)C2=O)cc(OC)c1OC	3.3
O=C(N/N=C/c1ccccc1)c1cc(Br)ccc1O	7.4
Cc1ccc(C(=O)/C=C2\C(=O)Nc3ccccc32)cc1	6.7
Cc1ccc(-c2ccc(C=C3C(=O)NC(=O)NC3=O)o2)c(Br)c1	-9.6
COc1cc(/C=N/Nc2ncc(C)c(=O)[nH]2)cc(OC)c1O	6.6
O=C(Nc1cccc([N+](=O)[O-])c1)c1ccc(-c2ccc(Cl)cc2)o1	9
CC(C)C1=NN2C(=N)/C(=C/c3ccc(-c4cccc(C(=O)O)c4)o3)C(=O)N=C2S1	-26.4
CC(=O)Nc1ccc(/C=C(/C#N)C(=O)N/N=C/c2ccc(NC(C)=O)cc2)cc1	110
Cc1cc(C)nc(SCC(=O)Nc2ccc(C)c(NC(=O)CSc3nc(C)cc(C)n3)c2)n1	23.5
Cc1c(Cc2ccccc2)sc(NC(=O)c2ccc(-c3ccccc3)cc2)c1C(N)=O	-1.3
Cc1cc(C=C2C(=O)c3ccccc3C2=O)c(C)n1-c1cccnc1	-15.5
O=C(O)CCCN1C(=O)/C(=C\c2ccc(-c3ccc(Br)cc3)o2)SC1=S	-65.6
Cc1cc(/C=C2\SC(=O)NC2=O)c(C)n1C1CCCCC1	8.2
CC(C)C1=NN2C(=N)/C(=C/c3cc(Cl)ccc3OCc3ccccc3)C(=O)N=C2S1	-7.4
Cc1no[n+]([O-])c1COc1ccc(/C=C2\N=C(c3ccccc3)OC2=O)cc1	-9.9
CCN1C(=O)/C(=C\c2cc(Cl)c(OCCOc3cccc(OC)c3)c(OC)c2)SC1=S	2.9
O=C(/C=C/c1ccc(-c2ccccc2)o1)c1ccc(F)cc1	54.3
O=C(COc1ccccc1[N+](=O)[O-])Nc1cc(-c2nc3ccccc3o2)ccc1Cl	91.6
O=[N+]([O-])c1ccc(COc2ccccc2/C=N/Nc2nc3ccccc3s2)cc1	-2.1
O=c1oc2cc(O)c([N+](=O)[O-])cc2cc1-c1csc(-c2cc3ccccc3oc2=O)n1	-10
CCN1C(=O)/C(=C\c2ccc(O)c(OC)c2)SC1=S	-3.9
Cc1n[nH]c(C)c1Sc1ccccc1N=Cc1cc([N+](=O)[O-])ccc1O	3.6

Compound	displacement [%]
CCOC(=O)C1=C(O)/C(=C\c2ccccc2[N+](=O)[O-])N=C1C	15.7
O=C1NC(=O)N(c2ccc(Cl)cc2)C(=O)/C1=C\c1ccc(-c2ccc([N+](=O)[O-])cc2)o1	105
COc1ccc(C2C(C(=O)c3cccs3)=C(O)C(=O)N2c2nncs2)cc1OC (stereo not drawn)	84.6
CCOC(=O)C1=C(c2ccccc2)N=c2s/c(=C\c3ccco3)c(=O)n2C1c1cccc(OC)c1OC (stereo not drawn)	76.4
COc1ccc(C(=O)Nc2cccc(S(N)(=O)=O)c2)cc1	-5.8
COc1cccc(-c2nnc(-c3ccncc3)o2)c1	6.6
Cc1ccc(N(CC(=O)NC(C)c2ccccc2)S(C)(=O)=O)cc1Cl (stereo not drawn)	-1.3
COc1cccc(N2C(=O)NC(=O)/C(=C/C=C/c3ccco3)C2=O)c1	-47.4
COc1ccccc1NC(=O)CSc1nc2ccc(N3C(=O)c4ccccc4C3=O)cc2s1	84.2
CCOC(=O)c1cc(C#N)c(SCc2ccccc2)[nH]c1=O	-2.6
CCOC(=O)C1=C(c2ccccc2)N=c2s/c(=C\c3ccc(O)c(OC)c3)c(=O)n2C1c1ccc(OC)cc1 (stereo not drawn)	104
CCOC(=O)/C(C#N)=C/c1ccc(OCc2c(C)no[n+]2[O-])cc1	-1.9
CC(C)(C)c1ccc(OCC(O)CS(=O)(=O)Cc2ccc(Cl)cc2)cc1 (stereo not drawn)	8.5
Cc1ccc(-c2csc(-c3cc4ccccc4oc3=O)n2)cc1	154
Cc1cccc(-n2c(CCN3C(=O)c4ccccc4C3=O)nc3ccccc3c2=O)n1	-0.9
CN1CCN(C2=C(Cl)C(=O)N(c3ccc(Br)cc3)C2=O)CC1	15.9
COc1cc(CNc2ccc(Br)cc2C)cc(OC)c1OC	13.2
Cn1c(=O)c(N)c2c3c(c(Br)ccc31)C(=O)c1ccccc1-2	159
Cc1cccc(C=Nc2ccc(O)cc2)c1	-8.4
COC(=O)c1[nH]cnc1C(=O)Nc1ccc(C)cc1C(=O)c1ccccc1	-1.6
Cc1ccc(-c2nc3ccccc3o2)cc1NC(=O)c1ccco1	3.1
Cc1cc(C)cc(N2C(=O)NC(=O)/C(=C\c3ccsc3)C2=O)c1	-7.8

Compound	displacement [%]
CCSc1nc2ccccc2n1Cc1ccc(OC)c([N+](=O)[O-])c1	10.5
COc1ccccc1NC(=O)C(=O)NCC(C)C	9.1
COc1ccc(/C=C2/C=C(c3ccc(OC)c(OC)c3)OC2=O)cc1OC	189
O=C(Nc1ccc(Cl)c(Cl)c1)c1ccc([N+](=O)[O-])o1	-8
CCn1c(O)c(/C=N/N=C/c2ccccc2)c2ccc(C3=NNC(=O)CC3)cc21	119
COc1ccc(-n2nc3cc(C)c(NC(=O)c4ccc(Br)o4)cc3n2)cc1	117
COc1ccc(C2=C/C(=C\c3cccc(OC(C)=O)c3)C(=O)O2)cc1	25.4
Clc1ccc(CN2CCN(/N=C\c3ccc(OCc4ccccc4)cc3)CC2)cc1	-9.5
Cc1cc(/C=C2/SC(=S)NC2=O)c(-c2ccccc2)n1-c1ccccc1	0.7
CCOc1ccc(C(=O)Nc2ccc(O)c(-c3nc4ccccc4s3)c2)cc1Cl	6.3
Oc1ccc(Br)cc1CN1CCN(Cc2c[nH]c3ccccc23)CC1	-2.7
O=C1c2ccccc2C(=O)c2c1cccc2S(=O)(=O)Nc1ccc(Cl)cc1	9.5
COc1ccc(-c2cc(C(F)(F)F)n3nc(C(=O)NCc4ccco4)c(Cl)c3n2)cc1OC	-5.3
O=C(Nc1ccc2c(c1)OCO2)c1ccccc1[N+](=O)[O-]	-5.9
Cc1c(O)ccc2c3c(c(=O)oc12)CCC3	12.3
O=S(=O)(NC(=S)c1ccccc1)c1ccc(I)cc1	11.9
COCCN1C(=O)/C(=C/c2ccc(O)c(OC)c2)SC1=S	-4.4
CCOc1cc(/C=C2/SC(=S)N(C)C2=O)ccc1OC(=O)c1ccc(C)cc1	62.3
Cc1ccc(NC(=O)COC(=O)c2ccn(C)n2)cc1	13.5
O=C(Nc1cc([N+](=O)[O-])ccc1Cl)c1cc(-c2ccc(Cl)cc2)nc2ccccc12	13.6
COc1cc(/C=C(\C#N)c2ccc([N+](=O)[O-])cc2)c(OC)cc1Br	14.7
CC1=C(C(=O)Nc2ccc(Cl)cc2)C(c2ccc([N+](=O)[O-])cc2)NC(=O)N1 (stereo not drawn)	124

Compound	displacement [%]
O=C(c1ccc([N+](=O)[O-])cc1)N1CCN(CC2CC3C=CC2C3)CC1 (stereo not drawn)	-6.8
Cc1cccc(-n2c(C)cc(C=C3C(=O)NC(=S)NC3=O)c2C)c1	72.3
CCOc1cc(/C=C2\C=C(c3ccc(Br)cc3)OC2=O)ccc1OC(C)=O	12.6
COc1ccc(/C=N/NC(=O)c2ccoc2C)c(OC)c1OC	-4.5
Cc1ccc(OCc2nnc(NC(=O)Nc3cccc(Cl)c3)s2)cc1C	14.2
O=C(N=Nc1c(O)[nH]c2ccc(Br)cc12)c1ccc([N+](=O)[O-])cc1	6.8
COc1cc(/C=C2\C(=O)NC(=O)N(c3ccc(C)cc3)C2=O)ccc1OCc1ccc([N+](=O)[O-])cc1	70
Cc1ccc(C=C2C(=O)c3ccccc3C2=O)o1	10.9
Cc1ccc(Cl)c(OCC(O)Cn2c(C)nc3ccccc32)c1 (stereo not drawn)	-11.5
O=C(c1ccc(Cl)cc1Cl)N1CCN(c2nc3ccc([N+](=O)[O-])cc3s2)CC1	100
CC1(C)CC(NC(=O)c2ccccc2F)CC(C)(C)N1	-12.3
CCOC(=O)c1csc(NC(=O)c2ccc(C(=O)c3ccccc3)cc2)n1	-24.4
Cc1c(C(=O)NCCc2ccccc2)cccc1[N+](=O)[O-]	-8
O=C1NC(=O)N(c2ccc(Br)cc2)C(=O)/C1=C/c1ccco1	30.1
CCC(=NCc1ccccc1)c1c(C(F)(F)F)[nH]n(-c2nc3ccccc3s2)c1=O	-13.5
Cc1ccccc1C(=O)Nc1cccc(NC(=O)c2ccc(-c3cccc(Cl)c3)o2)c1	0.6
Cc1nc(C)c(/C(O)=C/c2nc3ccccc3[nH]c2=O)o1	-8.5
O=C(NC(=S)Nc1ccc(Cl)c(-c2nc3ccccc3s2)c1)c1ccco1	5.8
CCOC(=O)COc1ccc2cc(-c3nc4ccccc4[nH]3)c(=O)oc2c1	7.3
COc1ccc(/C=C\C(=O)C2C(=O)c3ccccc3C2=O)cc1	122
